Results reported in the supplement of paper PMC3484114.
± gives the standard deviation.

The compounds below were run on OVCAR-3-derived ovarian cancer stem-like cells (spheroids) (assay: cell growth relative to untreated control; higher = more growth (less inhibition)). Conditions: 2.29 µM; 96 h.
In short: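 Stem-like cells derived from OVCAR-3 spheroids were dissociated with trypsin and seeded at 50,000 cells/mL in stem cell medium in ultra-low attachment 96-well plates, then preincubated for 24 h. Each compound was added at 2.29 uM to 4 replicate wells and left for 96 h at 37°C, 5% CO2. Viability came from TOX8 resazurin fluorescence (ex 560/em 590 nm) read after 4 h. Percent growth was expressed relative to untreated wells, after blank subtraction and removal of outliers by the Grubbs test.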
Compound `COc1cc([C@@H]2c3cc4c(c(O)c3C[C@H]3COC(=O)[C@@H]32)OCO4)cc(OC)c1O` has a cell growth of 20.4 ± 5.8%. `CC1OC(O[C@@H]2C=C3CC[C@@H]4[C@H](CC[C@]5(C)[C@@H](c6ccc(=O)oc6)CC[C@]45O)[C@@]3(C)CC2)C(O)C(O)C1O` (some centres not stated) showed a cell growth of 24.5 ± 6.9%. In the case of `Cc1ccc(N=Nc2c(O)ccc3ccccc23)cc1`, the cell growth is reported as 74.1 ± 8.8%. Compound `CCOC(=O)NC1=C(N2CC2)C(=O)C(NC(=O)OCC)=C(N2CC2)C1=O` has a cell growth of 50.1 ± 9.1%. `N#CC(NCc1cccc(CNC(C#N)c2ccccc2)c1)c1ccccc1` (configuration not stated) gave a cell growth of 93.3 ± 30%. `Cc1c(N)nc([C@H](CC(N)=O)NC[C@H](N)C(N)=O)nc1C(=O)N[C@H](C(=O)N[C@H](C)[C@@H](O)[C@H](C)C(=O)N[C@H](C(=O)NCCc1nc(-c2nc(C(=O)NCCC[S+](C)C)cs2)cs1)[C@@H](C)O)[C@@H](OC1OC(CO)C(O)C(O)C1OC1OC(CO)C(O)C(OC(N)=O)C1O)c1cnc[nH]1` (some centres not stated) gave a cell growth of 53 ± 10%. With `C[N+](C)(C)CC1CCCC1=O` (configuration not stated) the cell growth was 95.5 ± 20%. Compound `Cc1cc(N(CC(C)Br)CC(C)Br)ccc1N=Nc1ccccc1C(=O)O` (configuration not stated) has a cell growth of 64.5 ± 14%. `CC[C@H](C)[C@@H]1NC(=O)[C@@H](NC(=O)c2c3nc4c(C(=O)N[C@@H]5C(=O)N[C@@H](C(C)C)C(=O)N6CCC[C@H]6C(=O)N(C)CC(=O)N(C)[C@@H](C(C)C)C(=O)O[C@@H]5C)ccc(C)c4oc-3c(C)c(=O)c2N)[C@@H](C)OC(=O)[C@H](C(C)C)N(C)C(=O)CN(C)C(=O)[C@@H]2CCCN2C1=O` gave a cell growth of 10.9 ± 3.5%. `NC(=O)OCc1c(O)c2c(c(O)c1COC(N)=O)C(=O)C=CC2=O` showed a cell growth of 95.9 ± 14%. `CC[C@@]1(O)C[C@H](O)c2c(O)c3c(c(O)c2[C@H]1C(=O)OC)C(=O)c1cccc(O)c1C3=O` showed a cell growth of 49.5 ± 20%. `CO[C@H]1Nc2c(ccc(C)c2O)C(=O)N2C=C(/C=C/C(N)=O)C[C@@H]12` showed a cell growth of 12.8 ± 2.4%. Work on `CC1=C(N2CC2)C(=O)C(CO)=C(N2CC2)C1=O` yielded a cell growth of 9 ± 3.5%. For `CCOC(OCC)C(CC)[Se]c1ccccc1[N+](=O)[O-]` (configuration not stated), the cell growth was 120 ± 21%. For `CC[C@@]1(O)C[C@H](O[C@H]2C[C@H](N(C)C)[C@H](O[C@H]3C[C@@H]4O[C@H]5CC(=O)[C@H](C)O[C@H]5O[C@@H]4[C@H](C)O3)[C@H](C)O2)c2c(cc3c(c2O)C(=O)c2c(O)ccc(O)c2C3=O)[C@H]1C(=O)OC`, the cell growth was 11 ± 3.4%. `CC(C)C[C@H]1C(=O)N2CCC[C@H]2[C@]2(O)O[C@](NC(=O)[C@@H]3C=C4c5cccc6[nH]c(Br)c(c56)C[C@H]4N(C)C3)(C(C)C)C(=O)N12` showed a cell growth of 90.6 ± 6.8%. `O=C([O][Hg][CH2]C1COC([CH2][Hg][O]C(=O)c2ccccc2)CO1)c1ccccc1` (configuration not stated) showed a cell growth of 69.9 ± 76%. `CCCC/C=C/C=C/C=C/CCCCCCCC(=O)OCC(COC(=O)CCCCCCC/C=C/C1C=CC(CCCC)C(C(=O)O)C1C(=O)O)OC(=O)CCCCCCC/C=C/C=C/C=C/CCCC.OCCNCO` (configuration not stated) gave a cell growth of 115 ± 16%. `CC(=O)O[C@H]1C(=O)[C@@]2(C)[C@H]([C@H](OC(=O)c3ccccc3)[C@]3(O)C[C@H](O)C(C)=C1C3(C)C)[C@]1(OC(C)=O)CO[C@@H]1C[C@@H]2O` showed a cell growth of 123 ± 26%. For `COc1ccc(-c2cc(=O)c3c(OC)c(OC)c(OC)cc3o2)cc1`, the cell growth was 120 ± 31%. Compound `c1csc(C[N+]23CN4CN(CN(C4)C2)C3)c1` has a cell growth of 108 ± 17%. `CCC[CH2][Sn]1([CH2]CCC)[S]CC[N]1S(=O)(=O)c1ccc(C)cc1` showed a cell growth of 36.9 ± 13%. `COc1ccc(O)c2c(=O)c3c(OC)cc4c(c3oc12)[C@@H]1C=CO[C@@H]1O4` showed a cell growth of 90.1 ± 25%. For `C[n+]1cc2cc(O)c(O)cc2c2ccc3cc(O)c(O)cc3c21.c1ccncc1`, the cell growth was 91.8 ± 23%. With `COc1ccc(C2C=C(c3ccc4c(c3)OCO4)Oc3c2c(=O)oc2ccccc32)cc1OC` (configuration not stated) the cell growth was 56.4 ± 40%. For `C=Cc1cc(OC)c2c(c1)c(=O)oc1c2cc(OC)c2c(O)ccc(C3OC(C)C(O)C(C)(O)C3O)c21` (configuration not stated), the cell growth was 8.6 ± 6%. Compound `CC(O)CCC(=O)c1ccoc1` (configuration not stated) has a cell growth of 99 ± 17%. `O=C1C=C2C=CC3CC2(O1)C1CCCCN31` (configuration not stated) showed a cell growth of 49.8 ± 9.5%. Work on `CO[C@H]1[C@@H](O)[C@@H](C)O[C@H](O[C@H]2[C@H](Oc3cccc4c(O)c5c(=O)oc6ccc(C)c7c(=O)oc(c34)c5c67)O[C@H](C)[C@H](O)[C@@H]2O)[C@@H]1O` yielded a cell growth of 67.4 ± 17%. In the case of `C1CN1c1nc(N2CC2)nc(N2CC2)n1`, the cell growth is reported as 129 ± 82%. `CC1=C[C@H]2O[C@@H]3[C@H](O)[C@@H](O)[C@@](C)([C@@]2(CO)CC1)[C@]31CO1` was tested, and the cell growth was 36 ± 10%. In the case of `CC12CCC(O)CC1CCC1C2CCC2(C)C(C3=CC(=O)OC3)CCC12O` (configuration not stated), the cell growth is reported as 26.5 ± 3.1%.
